# A selection follows.
# aSyn UTR act = Activators via SNCA 5'UTR binding, MLPCN. alpha-synuclein 5'UTR reporter, activators screen. activity score, % (tested at 7.5 µM), hits read low. actives 7.1% (n = 300,000); in the data active means activity score below about -60%
# An asterisk follows results filed as active.
SMILES,aSyn UTR act
COc1ccc(C)cc1NC(=O)c1nnn(Cc2cccc(C(F)(F)F)c2)c1N,55
Fc1ccc(C(CCCn2nnc(-c3cccnc3)n2)c2ccc(F)cc2)cc1,-103*
N=c1oc2ccccc2cc1-c1nc(-c2ccc(Cl)cc2)cs1,-82*
NC(=O)c1ccccc1NC(=O)c1ccc2ccccc2c1,-139*
COc1ccc(-c2noc(CCc3ccccc3)n2)cc1,-148*
O=C(NC1CCCc2ccccc21)c1n[nH]c(=O)c2ccccc12 (stereo unspecified),88
O=C(Nc1ccc(Cl)cc1Cl)NC1CCCC1,-74*
COc1ccc(-c2nc3cc(C)ccn3c2NCc2ccc3c(c2)OCO3)cc1,-112*
CSc1ccc(C2NN=C(c3ccccc3)S2)cc1 (stereo unspecified),68
Cc1noc(C)c1-c1nnc(-c2ccc(C(F)(F)F)cc2)o1,-66*
CCC(=O)Nc1cccc(NC(=S)NC(=O)c2ccccc2C)c1,-113*
Cc1sc2ncnc(SCC(=O)c3cccs3)c2c1C,-73*
CC1(C)CC(=O)C(N=Nc2ccc(-c3ccccc3)cc2)=C(O)C1,-84*
CC1=NN(c2ccccc2)C(=O)C1N=Nc1cccc(O)c1 (stereo unspecified),-138*
CC(C)(C)C1CCc2c(sc(NC(=O)c3cccs3)c2C(N)=O)C1 (stereo unspecified),-158*
CC(C)n1c(/C=C/[C@@H](O)C[C@@H](O)CC(=O)O)c(-c2ccc(F)cc2)c2ccccc21,64
Brc1ccc(C2=CC(c3cccs3)n3ncnc3N2)cc1 (stereo unspecified),-107*
Clc1ccccc1/C=C/c1nc(-c2cccnc2)no1,-195*
CCOc1ccc(C(=O)O/N=C(\N)c2ccccn2)cc1,62
O=C(Nc1nccs1)c1ccc(Cl)s1,-106*
Cc1nnc(SCc2ccc(F)cc2Cl)s1,-81*
O=C(/C=C/c1ccc(Br)cc1)NC(=O)c1ccccc1O,-162*
O=c1cc(-c2ccccc2F)oc2ccccc12,-111*
Cn1c(SCc2nc3ccccc3s2)nnc1-c1cccs1,-67*
CC(=O)c1c(C)[nH]c(C(=O)Nc2ccc(Cl)c(S(=O)(=O)N(C)C)c2)c1C,-174*
SMILES,aSyn UTR act
COc1cc(C)ccc1OCCCOc1ccccc1Cl,-207*
CCOC(=O)c1c(C)[nH]c2c1cc(O)c1ccccc12,-189*
COc1ccc(OC(=O)NCCc2ccccc2)cc1,-134*
c1ccc(-c2csc(-c3ccc(-c4csnn4)cc3)n2)cc1,-192*
Cc1cc2ccccc2n1CCNC(=O)c1ccc(Br)o1,-78*
COc1ccccc1-c1c(C#N)c(N)nc2c1CCc1ccccc1-2,-196*
Nc1nn(-c2ccccc2)c(N)c1N=Nc1ccccc1,-106*
O=C(c1ccc([N+](=O)[O-])o1)N1CCc2ccccc2C1,-103*
Cc1ccc(NC(=O)C2CCCN(C(=O)c3ccc(Cl)cc3)C2)cc1C (stereo unspecified),-100*
CC1CCC/C(=C\Nc2ccc(O)cc2)C1=O (stereo unspecified),-116*
Clc1ccccc1Cn1nnc(-c2cccs2)n1,-100*
COc1ccc(COc2cccnc2N)cc1,-91*
Cc1ccc(-c2ccc(SCC(=O)NCC3CCCO3)nn2)cc1 (stereo unspecified),-85*
CC/C(=N\Nc1ccccc1[N+](=O)[O-])c1ccc(O)cc1,-90*
COc1ccccc1C(=O)Nc1ccc2c(c1)nc(CCNC(=O)c1ccco1)n2C,-295*
c1ccc(-c2cc3n(c2)CCc2ccccc2-3)cc1,-135*
NC(=O)C1=C[C@H](C2CCCCC2)C[C@H](OCc2ccc(CO)cc2)O1,-98*
O=C(NC1=NCCS1)c1cccc(Br)c1,-75*
O=C(Nc1ccccc1)C1=C[C@@H](c2ccc(Br)cc2)C[C@@H](OCCCCO)O1,-95*
Cc1cc(C)cc(NS(=O)(=O)c2ccc3c(c2)c(=O)n(C)c(=O)n3C)c1,58
O=C(Nc1cccc(Cl)c1)Nc1ccc(Br)cc1F,-115*
c1ccc(Cn2c(Sc3nnnn3-c3ccccc3)nnc2-c2ccccc2)cc1,-74*
Cc1ccc(NC(=O)c2ccnc(C(C)(C)C)c2)cc1,-127*
Cc1cc(C)nc(Nc2n[nH]c(COc3ccccc3)n2)n1,-110*
O=[N+]([O-])c1cccc(/C=N/Nc2cc(N3CCOCC3)ncn2)c1,-90*
SMILES,aSyn UTR act
Cc1ccccc1-c1noc(-c2ccccc2F)n1,-259*
CCCC(=O)Nc1ccc(-c2nc3cc(C)c(C)cc3o2)c(O)c1,-129*
CC(C)CN=CC1=C(O)c2ccccc2C1=O,-83*
NC(=O)c1ccc(NC(=O)c2ccc3c(c2)OCO3)cc1,-139*
Cc1ccc(Cl)c(NC(=O)CCl)c1Cl,-87*
CC(C)(O)C(=O)N/N=C\c1ccc(OC/C=C/c2ccccc2)cc1,-96*
O=C(Nc1ccc2c(c1)OCCO2)c1ccc(Br)o1,-114*
O=C(Nc1ccc(Cl)cc1)N1CC=CCC1,-134*
O=C(NCCc1ccccc1)c1ccc(NS(=O)(=O)c2ccc3[nH]c(=O)[nH]c3c2)cc1,-72*
Cn1c(=O)c2nc(-c3ccc(Cl)cc3Cl)oc2c2ccccc21,-72*
CCOC(=O)c1cnc(-c2ccccc2)nc1N,-148*
O=C(NC(=S)Nc1ncccn1)c1ccc(Cl)cc1Cl,-165*
COc1cccc(-c2ccc(SCc3ccccn3)nn2)c1,-84*
COc1cc(NC(=O)CN2CCC(C)CC2)c(C)cc1[N+](=O)[O-],-82*
O=Cc1c(-c2ccc(Cl)cc2)oc2ccc(O)cc12,-118*
COC(=O)C1C(=O)c2c([nH]c(C(=O)OCC3CCCO3)c2C)CC1C (stereo unspecified),-113*
O=C(Nc1ccccc1)c1ccc(OC(=O)c2ccccc2)cc1,-63*
C(=C\c1ccco1)/C1=NN(c2ccccc2)C(c2ccco2)C1 (stereo unspecified),-210*
O=C(NC1=NCCS1)C1COc2ccccc2O1 (stereo unspecified),98
CCCNC(=O)CCn1nc(-c2ccc(Cl)cc2)c2ccccc2c1=O,82
O=C(Nc1nc(-c2cc(F)ccc2F)cs1)c1ccccn1,-115*
CC#CCCCC(=O)Nc1ccccc1C(=O)O,-75*
Cc1cc(C(=O)CN2CCCC(C)C2)c(C)n1-c1ccc(F)cc1 (stereo unspecified),-126*
CCn1c2ccccc2c2cc(NC(=O)c3cccc(OC)c3)ccc21,-180*
COc1cccc(C(=O)Nc2ccc(-c3nc4ccccc4o3)c(O)c2)c1,-115*
SMILES,aSyn UTR act
COc1cc(OC)cc(C(=O)N=c2sc3ccccc3n2C)c1,-149*
COc1ccccc1NC(=O)Nc1ccc2c(c1)nnn2C,-96*
Cc1nc(NC(=O)c2cccc(Cl)c2)sc1C(=O)N1CCCCC1,-138*
O=c1[nH]c2ccccc2nc1/C=C(\O)c1cccs1,-174*
O=C(Cc1cccs1)NCc1cccc(Cl)c1,-88*
CC(=O)c1ccc(OCc2ccccc2)c(C)c1O,-108*
COc1ccc(/C=N/NC(=O)c2cccnc2)cc1COc1ccc(NC(C)=O)cc1,-84*
COc1cccc(-c2cc(C(=O)NC3CCCCC3)no2)c1,-202*
O=C(NC(=S)Nc1ccc(CN2CCOCC2)cc1)c1ccc2c(c1)OCCO2,-116*
Fc1ccc(-n2nnc(-c3cnc4ccccc4c3)n2)cc1,94
Cc1cc(/C=N/NC(=O)c2ccsc2)c(C)n1-c1cnccn1,-77*
COc1ncnc2c1cnn2-c1ccccc1,-67*
O=C(Nc1ccc2oc(-c3ccc4ccccc4c3)nc2c1)c1ccc2c(c1)OCCO2,-113*
CC1CCc2nc(NC(=O)C3CC3)sc2C1 (stereo unspecified),-138*
CSc1ccccc1OCc1cc(C(=O)N(C)CC2COCCO2)no1 (stereo unspecified),-83*

# Compound activity as filed in PubChem BioAssay.
